# Measured values as given in article PMC7862700, “An all-to-all approach to the identification of sequence-specific readers for epigenetic DNA modifications on cytosine”.
# Legend:
# Test in all cases: DAPPL (digital affinity profiling via proximity ligation, sequencing); 10 mM Tris-HCl pH 7.5, 50 mM NaCl, 1 mM DTT, 4% glycerol, room temperature, 30 min; GST-TFs on glutathione beads, 16-mer random dsDNA library, 0.1% formaldehyde crosslink after washing; high values mean tight binding
# FEV = biological target: T1, FEV (Homo sapiens, UniProt Q99581 1-238); details: protein: recombinant; tags: N-terminal GST; dsDNA, one strand shown
# T1 sequence: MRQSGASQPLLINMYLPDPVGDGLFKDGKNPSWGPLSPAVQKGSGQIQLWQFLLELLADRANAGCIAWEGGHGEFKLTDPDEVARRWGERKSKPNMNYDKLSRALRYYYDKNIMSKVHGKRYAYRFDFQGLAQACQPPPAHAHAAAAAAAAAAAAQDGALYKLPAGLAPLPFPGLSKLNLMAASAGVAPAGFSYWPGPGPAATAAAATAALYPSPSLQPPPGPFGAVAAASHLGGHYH
# How it was run: (§1)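 GST fusions of human transcription factors were expressed in yeast and captured with glutathione beads. Once given DNA barcodes and pooled alongside a tag-only sample, they were incubated for 30 min at room temperature with 200 nmole of a random double-stranded 16-mer DNA library in Tris/NaCl/DTT/glycerol buffer, then washed, crosslinked (0.1% formaldehyde), proximity-ligated, PCR-amplified and sequenced on an Illumina NextSeq500. The binding signal of each hexamer is its read frequency for a factor divided by its frequency for the tag-only sample.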
# ETV5 = ETV5 (Homo sapiens, UniProt P41161 1-510); details: protein: recombinant; tags: N-terminal GST; dsDNA, one strand shown
# How it was run: as §1
# HSF1 = HSF1 (Homo sapiens, UniProt Q00613 1-529); details: protein: recombinant; tags: N-terminal GST; chain copies: 3; dsDNA, one strand shown
# How it was run: as §1
# SPIC = biological target: T2, SPIC (Homo sapiens, UniProt Q8N5J4 1-248); details: protein: recombinant; tags: N-terminal GST; dsDNA, one strand shown
# T2 sequence: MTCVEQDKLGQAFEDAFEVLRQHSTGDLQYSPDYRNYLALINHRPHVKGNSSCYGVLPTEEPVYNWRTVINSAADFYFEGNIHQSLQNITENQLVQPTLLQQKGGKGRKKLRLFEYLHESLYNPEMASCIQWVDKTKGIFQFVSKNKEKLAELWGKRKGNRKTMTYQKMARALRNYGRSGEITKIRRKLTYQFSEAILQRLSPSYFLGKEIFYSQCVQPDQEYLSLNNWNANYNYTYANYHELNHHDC
# How it was run: as §1
# ELF4 = ELF4 (Homo sapiens, UniProt Q99607 1-663); details: protein: recombinant; tags: N-terminal GST; dsDNA, one strand shown
# How it was run: as §1
# ELK4 = biological target: T3, ELK4 (Homo sapiens, UniProt P28324-2 1-405); details: protein: recombinant; tags: N-terminal GST; dsDNA, one strand shown
# T3 sequence: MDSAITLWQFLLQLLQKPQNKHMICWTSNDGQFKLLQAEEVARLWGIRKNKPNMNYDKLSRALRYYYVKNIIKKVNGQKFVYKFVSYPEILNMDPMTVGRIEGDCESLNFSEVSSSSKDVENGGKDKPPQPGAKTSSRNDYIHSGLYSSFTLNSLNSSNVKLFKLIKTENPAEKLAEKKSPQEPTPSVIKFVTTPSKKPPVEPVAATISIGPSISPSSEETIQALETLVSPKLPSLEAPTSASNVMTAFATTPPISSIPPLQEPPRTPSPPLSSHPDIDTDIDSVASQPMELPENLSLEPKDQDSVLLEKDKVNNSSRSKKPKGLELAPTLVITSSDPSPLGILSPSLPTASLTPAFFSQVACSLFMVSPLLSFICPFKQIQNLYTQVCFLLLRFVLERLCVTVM
# How it was run: as §1
# ETV2 = biological target: T4, ETV2 (Homo sapiens, UniProt O00321 1-342); details: protein: recombinant; tags: N-terminal GST; dsDNA, one strand shown
# T4 sequence: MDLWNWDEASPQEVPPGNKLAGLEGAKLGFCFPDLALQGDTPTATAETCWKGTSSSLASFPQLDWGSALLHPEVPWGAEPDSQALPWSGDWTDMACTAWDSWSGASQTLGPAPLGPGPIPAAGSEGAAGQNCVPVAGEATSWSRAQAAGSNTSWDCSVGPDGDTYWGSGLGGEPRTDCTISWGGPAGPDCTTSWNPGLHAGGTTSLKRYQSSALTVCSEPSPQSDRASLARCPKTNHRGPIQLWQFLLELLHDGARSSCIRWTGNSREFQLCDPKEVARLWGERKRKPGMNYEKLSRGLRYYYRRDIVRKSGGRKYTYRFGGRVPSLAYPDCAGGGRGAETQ
# How it was run: as §1
# ELF3 = biological target: T5, ELF3 (Homo sapiens, UniProt P78545 1-371); details: protein: recombinant; tags: N-terminal GST; dsDNA, one strand shown
# T5 sequence: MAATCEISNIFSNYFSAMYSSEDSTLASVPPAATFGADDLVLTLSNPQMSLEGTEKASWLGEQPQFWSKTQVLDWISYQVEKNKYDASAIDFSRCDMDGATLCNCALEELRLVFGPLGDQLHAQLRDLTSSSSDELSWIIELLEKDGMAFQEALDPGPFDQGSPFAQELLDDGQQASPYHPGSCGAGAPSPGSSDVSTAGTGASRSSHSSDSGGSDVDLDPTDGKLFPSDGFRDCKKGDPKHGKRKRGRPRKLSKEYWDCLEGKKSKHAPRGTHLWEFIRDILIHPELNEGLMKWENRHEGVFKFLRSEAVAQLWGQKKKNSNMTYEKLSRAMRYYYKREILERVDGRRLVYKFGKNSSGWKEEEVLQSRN
# How it was run: as §1
# CRX = CRX (Homo sapiens, UniProt O43186 1-299); details: protein: recombinant; tags: N-terminal GST; dsDNA, one strand shown
# How it was run: as §1
# ETV1 = ETV1 (Homo sapiens, UniProt P50549 1-477); details: protein: recombinant; tags: N-terminal GST; dsDNA, one strand shown
# How it was run: as §1
# ELF4, sequence (Q99607 whole entry): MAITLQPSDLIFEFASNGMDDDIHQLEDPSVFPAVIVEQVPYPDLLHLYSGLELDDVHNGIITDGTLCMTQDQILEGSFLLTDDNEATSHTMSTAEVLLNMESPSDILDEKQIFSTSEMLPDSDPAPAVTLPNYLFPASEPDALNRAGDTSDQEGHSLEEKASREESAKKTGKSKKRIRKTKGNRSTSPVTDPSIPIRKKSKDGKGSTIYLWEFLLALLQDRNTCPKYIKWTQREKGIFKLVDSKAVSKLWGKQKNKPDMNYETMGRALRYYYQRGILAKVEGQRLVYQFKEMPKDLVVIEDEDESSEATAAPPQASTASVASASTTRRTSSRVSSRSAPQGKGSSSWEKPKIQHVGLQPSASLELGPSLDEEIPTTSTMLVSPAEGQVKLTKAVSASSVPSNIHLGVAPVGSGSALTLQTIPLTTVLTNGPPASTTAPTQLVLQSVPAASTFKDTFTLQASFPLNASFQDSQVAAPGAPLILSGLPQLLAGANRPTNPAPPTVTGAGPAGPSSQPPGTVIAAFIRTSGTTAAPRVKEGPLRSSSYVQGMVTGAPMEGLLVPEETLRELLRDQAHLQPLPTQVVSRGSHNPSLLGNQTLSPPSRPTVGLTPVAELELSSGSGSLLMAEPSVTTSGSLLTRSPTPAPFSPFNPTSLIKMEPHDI
# CRX, sequence (O43186 whole entry): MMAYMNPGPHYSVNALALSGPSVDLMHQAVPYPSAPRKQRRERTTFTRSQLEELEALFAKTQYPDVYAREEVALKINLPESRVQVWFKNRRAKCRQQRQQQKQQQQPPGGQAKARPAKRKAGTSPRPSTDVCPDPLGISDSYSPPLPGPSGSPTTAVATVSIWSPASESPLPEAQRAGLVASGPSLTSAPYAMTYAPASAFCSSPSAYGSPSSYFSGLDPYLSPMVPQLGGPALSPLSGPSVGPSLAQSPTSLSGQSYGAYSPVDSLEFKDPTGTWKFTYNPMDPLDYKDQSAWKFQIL
# ETV5, sequence (P41161 whole entry): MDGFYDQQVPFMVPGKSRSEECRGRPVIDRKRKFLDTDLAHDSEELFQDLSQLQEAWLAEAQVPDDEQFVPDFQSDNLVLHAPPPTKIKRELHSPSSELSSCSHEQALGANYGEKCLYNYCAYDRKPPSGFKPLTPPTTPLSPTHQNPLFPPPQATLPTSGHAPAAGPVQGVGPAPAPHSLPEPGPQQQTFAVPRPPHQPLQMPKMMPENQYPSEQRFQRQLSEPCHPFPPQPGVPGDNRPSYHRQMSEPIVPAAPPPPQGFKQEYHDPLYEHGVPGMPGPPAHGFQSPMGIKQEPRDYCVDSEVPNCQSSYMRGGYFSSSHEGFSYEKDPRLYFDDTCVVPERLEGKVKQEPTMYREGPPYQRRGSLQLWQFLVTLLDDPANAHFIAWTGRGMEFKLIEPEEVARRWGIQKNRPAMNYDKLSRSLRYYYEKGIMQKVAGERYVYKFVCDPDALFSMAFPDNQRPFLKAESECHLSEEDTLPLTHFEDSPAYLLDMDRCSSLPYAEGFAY
# ETV1, sequence (P50549 whole entry): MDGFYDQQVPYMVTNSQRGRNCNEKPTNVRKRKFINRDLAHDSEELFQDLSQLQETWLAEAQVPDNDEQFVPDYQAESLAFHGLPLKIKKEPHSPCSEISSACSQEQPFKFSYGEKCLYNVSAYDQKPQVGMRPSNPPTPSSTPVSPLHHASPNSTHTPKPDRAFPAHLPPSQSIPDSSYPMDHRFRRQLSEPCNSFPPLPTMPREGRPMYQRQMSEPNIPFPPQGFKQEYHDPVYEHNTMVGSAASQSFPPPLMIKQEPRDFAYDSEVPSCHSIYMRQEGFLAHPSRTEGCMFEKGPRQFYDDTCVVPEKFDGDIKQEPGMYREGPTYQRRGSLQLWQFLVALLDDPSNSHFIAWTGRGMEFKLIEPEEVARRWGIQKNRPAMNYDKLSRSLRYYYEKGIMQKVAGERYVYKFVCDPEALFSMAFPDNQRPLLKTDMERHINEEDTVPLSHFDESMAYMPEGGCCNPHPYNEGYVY
# HSF1, sequence (Q00613 whole entry): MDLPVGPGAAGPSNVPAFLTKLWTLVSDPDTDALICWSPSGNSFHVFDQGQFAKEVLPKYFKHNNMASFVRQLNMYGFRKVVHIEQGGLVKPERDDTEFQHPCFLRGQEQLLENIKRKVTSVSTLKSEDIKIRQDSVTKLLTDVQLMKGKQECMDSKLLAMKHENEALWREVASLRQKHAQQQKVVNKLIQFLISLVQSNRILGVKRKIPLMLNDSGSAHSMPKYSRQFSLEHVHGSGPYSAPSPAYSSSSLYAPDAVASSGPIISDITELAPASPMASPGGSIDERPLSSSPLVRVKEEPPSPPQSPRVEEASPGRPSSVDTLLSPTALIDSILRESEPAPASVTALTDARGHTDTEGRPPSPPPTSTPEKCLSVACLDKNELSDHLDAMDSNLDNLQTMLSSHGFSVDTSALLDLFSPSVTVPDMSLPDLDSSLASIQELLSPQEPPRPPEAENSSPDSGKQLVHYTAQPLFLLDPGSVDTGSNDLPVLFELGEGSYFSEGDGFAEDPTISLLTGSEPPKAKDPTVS
sequence,measurement,setting,value
TTCATT,binding signal,FEV,"1.23 fold enrichment (6-mer frequency, TF over GST control)"
same,binding signal,ETV5,"1.29 fold enrichment (6-mer frequency, TF over GST control)"
same,binding signal,HSF1,"1.12 fold enrichment (6-mer frequency, TF over GST control)"
same,binding signal,SPIC,"1.37 fold enrichment (6-mer frequency, TF over GST control)"
same,binding signal,ELF4,"1.21 fold enrichment (6-mer frequency, TF over GST control)"
same,binding signal,ELK4,"1.29 fold enrichment (6-mer frequency, TF over GST control)"
same,binding signal,ETV2,"1.17 fold enrichment (6-mer frequency, TF over GST control)"
same,binding signal,ELF3,"1.12 fold enrichment (6-mer frequency, TF over GST control)"
same,binding signal,CRX,"1.15 fold enrichment (6-mer frequency, TF over GST control)"
same,binding signal,ETV1,"1.21 fold enrichment (6-mer frequency, TF over GST control)"
